High-throughput results from PubChem BioAssay.
FLuc counter – inhibits or activates purified firefly luciferase, miR-21 counter-screen; purified FLuc, Km substrates, luminescence inhibition; Potency, µM (top dose mostly 57.5 µM), for the others: top-dose activity change, negative = inhibition, hits mostly inhibitors; 6.9% of 360,000 active; AID 588342;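 further: plate controls were vehicle for no effect and reference inhibitor for full effect; nearly all actives have a fitted effect of over 55% in size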
Target sequence (P08659 whole entry, looked up): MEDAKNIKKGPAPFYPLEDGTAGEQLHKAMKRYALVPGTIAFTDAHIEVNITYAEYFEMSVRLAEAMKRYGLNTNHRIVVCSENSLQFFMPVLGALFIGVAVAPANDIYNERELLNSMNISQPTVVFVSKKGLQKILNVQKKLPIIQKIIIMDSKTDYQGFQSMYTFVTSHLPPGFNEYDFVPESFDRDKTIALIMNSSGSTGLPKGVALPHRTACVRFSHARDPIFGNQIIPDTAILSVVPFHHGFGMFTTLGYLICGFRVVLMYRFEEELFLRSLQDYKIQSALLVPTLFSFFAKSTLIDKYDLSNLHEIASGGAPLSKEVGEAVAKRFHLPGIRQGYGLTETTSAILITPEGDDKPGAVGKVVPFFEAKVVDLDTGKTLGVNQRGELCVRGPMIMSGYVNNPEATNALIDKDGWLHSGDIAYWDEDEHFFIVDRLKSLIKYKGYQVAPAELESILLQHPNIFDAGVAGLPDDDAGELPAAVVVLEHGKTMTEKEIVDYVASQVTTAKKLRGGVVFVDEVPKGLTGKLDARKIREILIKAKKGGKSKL
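Purified P. pyralis luciferase (10nM final) with 10uM D-luciferin and 10uM ATP (Km levels) in 50mM Tris acetate pH 7.5, 10mM Mg acetate, 0.01% Tween-20, 0.05% BSA; qHTS 6-point titration, ~60 µM downward; luminescence read.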
SMN2 splice up – increases expression of the SMN2 splice variant; HEK293 SMN2-luciferase splicing reporter, luminescence, 30-36 h; Potency, µM (top dose mostly 46.1 µM), inactives show at the top dose activity change, positive = activation, usual class: activators; 2.8% of 210,000 active; further: % of control where 0% means no effect; nearly all actives have a fitted effect of over 55% in size
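HEK293 cells carry an SMN2 minigene-luciferase reporter in which exon 7 inclusion puts luciferase in frame. Cells were seeded at 2000 cells/well, attached for 10-12 hours, then exposed to compounds for 30-36 hours at 37C before ONE-Glo luminescence.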
p53 reactivation – restores transcriptional activity of mutant p53 | H1299 p53-A138V BP100-luciferase reporter, luminescence, 24 h | 0.063% of 320,000 active | Potency, µM (highest dose often 92.2 µM), for inactives: top-dose activity change, positive = activation, actives largely listed as activators; further: % of control where 0% means no effect; nearly all actives have a fitted effect of over 45% in size
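H1299 (p53-null), stable ts p53-A138V + BP100-Luc; 1000 cells/well, Opti-MEM/10% FBS; cpd 4 pt, 1:5; 24 h, 37 deg C, 5% CO2; detection reagent 10 min RT; luminescence.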
NPC1 promoter act – activates the NPC1 promoter; Huh7 NPC1 promoter luciferase reporter, 24 h; Potency, µM (doses to about 9.22 µM), inactives show at the top dose activation, hits mostly activators; 2.4% of 320,000 active; further: % of control where 0% means no effect; nearly all actives have a fitted effect of over 60% in size
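Stable NPC1-promoter luciferase Huh7 line; cpd (DMSO) 24 h, 37 °C, 5% CO2; Amplite luciferase reagent 10 min RT; luminescence readout. qHTS format.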
ELG1 genotox – genotoxicity induction in ELG1-luciferase HEK293T cells | HEK293T ELG1-luciferase reporter, luminescence, 16 h | Potency, µM (series often up to 46 µM), inactives show top-dose activity change, positive = activation, usual class: activators | 1.3% of 330,000 active; further: % of control where 0% means no effect; nearly all actives have a fitted effect of over 60% in size
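Genotoxicity was scored as increased ELG1-luciferase reporter signal, measured by ONE-Glo luminescence (30 min, room temperature). Compound or vehicle exposure of the HEK293T reporter cells lasted 16 hr at 37°C.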
Rab9 promoter act – activates the Rab9 promoter; Huh7 Rab9 promoter-luciferase reporter, luminescence, 24 h; Potency, µM (highest dose often 9.22 µM), without a hit: at the top dose activation, negative = inhibition, actives largely listed as activators; 2.8% of 320,000 active; further: % of control where 0% means no effect; nearly all actives have a fitted effect of over 60% in size
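Cell-based reporter: Huh7 stable for Rab9 promoter-driven luciferase, plated in reduced-serum medium with 10% FBS at 1500 cells/well, compound-treated 24 h at 37 °C, luminescence read after 10 min reagent.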
* = called active by the depositor; ? = inconclusive; / = not tested or not shown; [ ] = remark or other dose. Only some compounds are listed: those with a hit (about 7.3% of all), similar ones and a draw of the others. The call rests on the fitted dose curve; in most records, active means well fitted curve in the direction sought with a large enough effect; inconclusive means small, poorly fitted or top-dose-only effect, or another doubt; inactive means no such curve, though single readings can be large; an effect the other way counts as inactive or inconclusive. Potency means the concentration at half of the fitted maximal effect.

SMILES	FLuc counter	SMN2 splice up	p53 reactivation	NPC1 promoter act	ELG1 genotox	Rab9 promoter act
Cc1nc2c(ccc3nc(NC(=O)C4CC4)sc32)s1	13µM*	-51%	?	?	-6%	-3%
CCc1c(C)nc2cc(-c3ccccc3)[nH]n2c1=O	11µM*	/	/	3.2µM*	?	?
Cc1cc(C)c(C2=CC(=O)C[C@H](c3ccc4c(c3)OCO4)C2)c(C)c1	3%	/	-2%	-1%	-4%	-3%
Cc1nn2cc(-c3ccc(Cl)cc3)nc2s1	1.2µM*	3.5µM*	?	0.32µM*	0.52µM*	0.32µM*
COc1cccc(NC(=O)Nc2cc(-c3cn4cccnc4n3)ccc2OC)c1	1.3µM*	8.9µM*	/	/	/	/
Cc1nn2c(-c3ccc(Cl)cc3)nnc2s1	-2%	-17%	-2%	0%	2%	-4%
O=C1NC(=Nc2ccc(Cl)cc2)/C(=C/c2ccco2)S1	-13%	?	-9%	-2%	10%	-2%
CC1=NN(c2ccccc2)C(=O)/C1=C\c1cn(-c2ccccc2)nc1C	?	5%	2%	-4%	2%	-3%
COc1ccc(-c2cc(C(=O)N3CCN(c4ccccc4O)CC3)c3ccccc3n2)cc1OC	9.5µM*	/	-10%	21%	-19%	-2%
COc1ccc(-c2nsc(NC(=O)c3cccc(OC)c3)n2)cc1	11µM*	-36%	/	/	/	/
CN(C)c1ccc(Nc2nc(-c3cccnc3)cs2)cc1	0.43µM*	16µM*	22%	3.5µM*	1.5µM*	0.89µM*
Cc1cc(C(=O)CSc2nnc(N)s2)c(C)n1Cc1ccco1	3µM*	?	8%	0.45µM*	1.8µM*	0.45µM*
O=C(NC(=O)N1CCN(c2cccc(Cl)c2)CC1)c1ccc(Cl)cc1	-1%	/	-3%	-4%	4%	-3%
Cc1nc(NC(=O)c2ccc(Cl)cc2)sc1Cc1ccc2c(c1)OCO2	?	-22%	-16%	-17%	8%	-13%
CCc1nn2c(-c3ccco3)ccnc2c1-c1ccccc1	?	12%	/	/	/	/
Cc1ccc(C)c(NC(=O)c2cnn3ccccc23)c1	?	-5%	10%	2%	?	7%
Cc1occc1-c1nc(-c2ccncc2)no1	?	?	?	13%	18µM*	10%
O=C1C(Cl)=C(Nc2ccc(O)cc2)C(=O)c2ccccc21	?	/	-14%	-36%	-9%	-46%
COc1ccc(Br)cc1/C=C/c1ccc2cccc(O)c2n1	?	/	-1%	28%	4%	8%
CC1(C)CC(NC(=O)c2ccc(Cl)c(S(=O)(=O)N(Cc3ccccc3)c3ccccc3)c2)CC(C)(C)N1	-1%	/	9%	-7%	9%	-2%
C/C(=N\NC(=O)c1ccccc1)c1ccccc1Br	15µM*	?	?	?	?	?
COc1cc(-c2nc3n(n2)C(c2ccncc2)C2=C(CCCC2=O)N3)cc(OC)c1OC (stereo not drawn)	0%	?	-6%	-7%	18%	-1%
CCc1ccc(NC(=O)NCCc2c(C)nn(C)c2C)cc1	-1%	/	/	/	/	/
O=C(Nc1cccc(O)c1)C(=O)Nc1ccccn1	1.5µM*	10µM*	-3%	?	?	3.5µM*
COc1cc(OC)c(NC(=O)C2CCN(S(=O)(=O)c3ccc4c(c3)oc(=O)n4C)CC2)cc1Cl	-6%	-2%	/	/	/	/
SMILES	FLuc counter	SMN2 splice up	p53 reactivation	NPC1 promoter act	ELG1 genotox	Rab9 promoter act
c1ccc(-c2nc(-c3cccnc3)n[nH]2)cc1	?	?	46%	16%	9%	28%
Cc1ccc(S(=O)(=O)NCC(=O)N/N=C/c2ccccc2O)cc1	3%	/	8%	-9%	?	-33%
Cc1ccc(NC2Sc3ccccc3NC2=O)cc1 (stereo not drawn)	2.1µM*	11µM*	-5%	4µM*	?	1.4µM*
O=S1(=O)CCN(Cc2csc(-c3cccs3)n2)CC1	19µM*	/	6%	1.3µM*	?	1.8µM*
O=C(COc1ncnc2sccc12)NC1CCS(=O)(=O)C1 (stereo not drawn)	0%	/	2%	1%	-3%	2%
Cc1ccccc1OCC(=O)N/N=C/c1ccc2c(c1)OCCO2	27µM*	12%	?	1%	4%	-1%
COc1ccc(C(=O)/C=C/c2ccc(OC)c(O)c2)c(F)c1	11µM*	-16%	?	5%	16%	-8%
CC(=O)Nc1ccc(N=Nc2ccccc2)cc1	6µM*	10µM*	/	2.8µM*	10µM*	2.8µM*
O=C(NCCCc1ccccc1)c1cccs1	?	-9%	8%	?	12%	26%
COc1cc([N+](=O)[O-])ccc1NC(=S)NNC(=O)c1ccc2c(c1)OCO2	?	/	-28%	-3%	0%	-4%
CC1=CN2C(=N)/C(=C\c3cn(CCCOc4ccccc4)c4ccccc34)C(=O)N=C2S1	1%	-11%	-1%	19%	?	18%
COc1cc2c(cc1NC(=O)c1ccncc1)oc1ccccc12	?	-8%	8%	27%	?	25%
CC(C)(C)C(=O)Nc1ccc(-c2cn3ccsc3n2)cc1	0.54µM*	?	6%	0.28µM*	?	0.13µM*
COc1ccccc1C(=O)Nc1nc2ccccc2[nH]1	0.019µM*	/	-13%	?	?	-44%
Cc1cccc(C)c1OCCn1c(C2CC(=O)N(Cc3ccc(F)cc3)C2)nc2ccccc21 (stereo not drawn)	-9%	/	/	/	/	/
CS(=O)(=O)c1cnc(-c2ccccc2)nc1Oc1ccc(Cl)cc1	3%	1%	-1%	7%	16%	-4%
COc1ccc(NC(=O)c2cc3c(=O)n(Cc4cccnc4)ccc3nc2C)c(OC)c1	2%	/	/	/	/	/
COc1ccc(C(=O)CSc2nnn(-c3cccc(NC(C)=O)c3)n2)cc1	17µM*	/	1%	?	5%	?
Cc1cc(N/N=C/c2ccncc2)nc2ccccc12	11µM*	14µM*	-2%	?	?	2.8µM*
Oc1c(C=Nc2cccnc2)sc2ccccc12	1.9µM*	24%	?	5%	?	5%
Cc1cc(NC(=O)CSc2ncnc3c2cnn3-c2cccc(Cl)c2)no1	-1%	7%	0%	7%	2%	-4%
NC(=O)c1ccccc1OCC(=O)Nc1ccc2c(c1)CCC2	15µM*	/	?	22%	6%	?
Cc1ccc(OCc2ccoc2C(=O)O)cc1C	19µM*	3%	10%	0%	5%	-3%
COc1ccc(/C=C/C(=O)c2ccccc2)c(OC)c1	2.4µM*	?	8%	3.2µM*	?	1.8µM*
Cc1nc(-c2ccc(C(=O)Nc3cccc(Br)c3)cc2)cs1	1.1µM*	10µM*	22%	?	?	?
